This note sets out measurements from ChEMBL document CHEMBL3988442, “University of Dundee, Small-Polar-MMV Screening Library” (2021).

For some of these results: Measured potencies and affinities stand elsewhere.

Common to all, as to parameters: scale not given: direction of the effect not stated beside the values
In assay [1] the target is Protein translocase subunit SecA (Escherichia coli (strain K12)) (UniProt P10408). Put plainly: Assay to Identify E. coli SecA ATPase Inhibitors. Type of assay: functional. The settings on record: 30 µM.
The target in assay [2] is T1, Ubiquitin-activating enzyme e1, putative (Leishmania donovani (strain BPK282A1)) (UniProt E9BSI1).
T1 sequence (whole entry): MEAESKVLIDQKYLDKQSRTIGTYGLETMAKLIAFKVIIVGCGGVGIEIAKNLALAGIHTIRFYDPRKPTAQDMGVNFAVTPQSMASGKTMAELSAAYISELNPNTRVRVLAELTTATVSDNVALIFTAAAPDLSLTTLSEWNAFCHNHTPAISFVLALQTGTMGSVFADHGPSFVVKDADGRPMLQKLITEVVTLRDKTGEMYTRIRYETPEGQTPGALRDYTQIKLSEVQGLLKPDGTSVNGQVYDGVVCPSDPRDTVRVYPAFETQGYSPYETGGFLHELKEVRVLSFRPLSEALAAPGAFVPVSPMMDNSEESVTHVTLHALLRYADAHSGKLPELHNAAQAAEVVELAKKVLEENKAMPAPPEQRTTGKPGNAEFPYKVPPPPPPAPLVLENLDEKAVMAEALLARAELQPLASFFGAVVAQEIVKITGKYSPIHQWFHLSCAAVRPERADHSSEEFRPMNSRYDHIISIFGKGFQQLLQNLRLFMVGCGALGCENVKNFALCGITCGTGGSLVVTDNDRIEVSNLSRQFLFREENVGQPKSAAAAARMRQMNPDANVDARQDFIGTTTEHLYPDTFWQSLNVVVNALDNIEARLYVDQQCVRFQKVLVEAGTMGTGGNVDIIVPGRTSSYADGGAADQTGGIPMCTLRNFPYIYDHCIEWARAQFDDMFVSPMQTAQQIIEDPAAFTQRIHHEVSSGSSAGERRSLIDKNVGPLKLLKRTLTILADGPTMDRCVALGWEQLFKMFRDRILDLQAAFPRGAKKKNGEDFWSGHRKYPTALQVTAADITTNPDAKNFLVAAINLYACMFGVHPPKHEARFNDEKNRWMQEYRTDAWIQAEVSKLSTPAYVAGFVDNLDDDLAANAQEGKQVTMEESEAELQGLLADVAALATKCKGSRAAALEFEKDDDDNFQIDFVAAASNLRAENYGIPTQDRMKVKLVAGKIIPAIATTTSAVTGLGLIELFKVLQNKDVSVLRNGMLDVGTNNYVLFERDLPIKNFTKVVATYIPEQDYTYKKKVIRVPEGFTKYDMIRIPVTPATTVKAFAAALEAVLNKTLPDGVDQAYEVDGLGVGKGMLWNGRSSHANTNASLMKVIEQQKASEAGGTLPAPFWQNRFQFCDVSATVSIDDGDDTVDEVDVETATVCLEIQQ
Put plainly: Leishmania donovani Ubiquitin Activating Enzyme (LdE1). Format: functional. The following applies: 30 µM.

Assay [3] concerns the target AMP-activated protein kinase, AMPK (Homo sapiens) (UniProt P54646+O43741+P54619+Q9UGJ0+Q9Y478+Q13131+Q9UGI9). Put plainly: AMP-dependent Kinase enzyme assay. An in vitro enzyme assay that detects ADP turnover that is directly proportional to AMPK activity. This uses naive AMPK that is activated during the assay with MK-8722. Format: functional. The settings on record: 30 µM.

The target of assay [4] is Sialic acid-binding Ig-like lectin 9 (Homo sapiens) (UniProt Q9Y336). Put plainly: Hs-Siglec9 ALPHAscreen SOP 20170721. The following applies: 10 µM. (In general: Bead proximity is the source of the signal in Alpha formats.)
Assay [5] has as its system Trypanosoma cruzi. Put plainly: Trypanosoma cruzi phosphomannomutase and mannose-1-phosphate guanylyltransferase assay. Format: functional. The settings on record: 10 µM.
Assay [6] concerns the target T2, Arginase-2, mitochondrial (Homo sapiens) (UniProt P78540).
T2 sequence (whole entry): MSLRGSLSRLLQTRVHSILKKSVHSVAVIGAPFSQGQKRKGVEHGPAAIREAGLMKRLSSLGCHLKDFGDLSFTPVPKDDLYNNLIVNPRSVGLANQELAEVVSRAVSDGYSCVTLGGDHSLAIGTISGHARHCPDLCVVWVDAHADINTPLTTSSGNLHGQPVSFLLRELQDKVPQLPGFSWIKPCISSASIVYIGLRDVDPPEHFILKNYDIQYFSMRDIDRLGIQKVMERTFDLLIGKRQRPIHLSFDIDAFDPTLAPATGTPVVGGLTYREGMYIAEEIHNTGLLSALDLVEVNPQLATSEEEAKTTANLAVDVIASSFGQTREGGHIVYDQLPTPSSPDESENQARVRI
Put plainly: in vitro enzyme assay to detect the production of urea directly proportional to the activity of Arginase II. Further: in the data most compounds retested in dose-response had high values. Type of assay: functional. The following applies: 33.3 µM.

Assay [7] concerns the target T3, Proteasome subunit beta (Trypanosoma cruzi) (UniProt O96673).
T3 sequence (whole entry): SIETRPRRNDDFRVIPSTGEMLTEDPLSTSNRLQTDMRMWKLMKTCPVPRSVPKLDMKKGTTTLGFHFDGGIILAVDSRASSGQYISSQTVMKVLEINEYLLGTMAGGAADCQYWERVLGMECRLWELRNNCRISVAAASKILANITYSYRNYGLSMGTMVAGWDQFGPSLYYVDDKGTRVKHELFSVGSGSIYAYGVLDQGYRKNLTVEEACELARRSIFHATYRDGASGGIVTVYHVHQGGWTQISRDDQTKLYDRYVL
Put plainly: Trypanosoma cruzi proteasome chymotrypsin-like activity (TcProtChymo) assay. Further: in the data most compounds retested in dose-response had high values. The settings on record: 9.37 µM. Type of assay: functional.

The species entered for assay [8] is Homo sapiens. Put plainly: To identify inhibition of the IFN signalling (Jak-Stat) pathway via expression of an eGFP reporter gene under the control of an IFN-stimulated response element (ISRE) containing MxA promoter. Format: functional. The settings on record: 30 µM. Background: Reporter assays use an easily measured gene product as a stand-in for the process of interest.

Assay [9] deals with T4, Tyrosyl-tRNA synthetase, putative (Trypanosoma cruzi (strain CL Brener)) (UniProt Q4DSP6).
T4 sequence (whole entry): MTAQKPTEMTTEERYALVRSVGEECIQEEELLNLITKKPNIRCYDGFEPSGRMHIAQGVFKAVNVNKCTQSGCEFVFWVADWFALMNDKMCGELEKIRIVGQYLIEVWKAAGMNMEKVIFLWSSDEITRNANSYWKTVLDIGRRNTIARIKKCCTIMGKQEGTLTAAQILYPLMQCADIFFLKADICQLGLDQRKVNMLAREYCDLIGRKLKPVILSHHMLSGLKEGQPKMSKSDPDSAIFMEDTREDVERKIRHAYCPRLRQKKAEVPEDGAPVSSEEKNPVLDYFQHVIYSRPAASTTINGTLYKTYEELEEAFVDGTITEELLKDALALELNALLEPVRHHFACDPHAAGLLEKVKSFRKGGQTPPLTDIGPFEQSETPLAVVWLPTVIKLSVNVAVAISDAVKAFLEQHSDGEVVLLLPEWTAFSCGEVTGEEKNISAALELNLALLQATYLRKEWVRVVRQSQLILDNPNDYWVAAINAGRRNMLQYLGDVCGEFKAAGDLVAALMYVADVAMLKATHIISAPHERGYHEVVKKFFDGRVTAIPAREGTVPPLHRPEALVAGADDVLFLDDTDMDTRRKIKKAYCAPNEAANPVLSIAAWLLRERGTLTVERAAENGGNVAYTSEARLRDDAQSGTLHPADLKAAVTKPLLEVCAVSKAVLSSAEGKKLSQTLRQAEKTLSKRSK
Put plainly: Trypanosoma cruzi tyrosyl tRNA synthetase (TcYRS) _High Tyrosine SOP. Further: in the data most compounds retested in dose-response had high values. Type of assay: functional. The settings on record: 30 µM.

For assay [10], the target named is T4, Tyrosyl-tRNA synthetase, putative (Trypanosoma cruzi (strain CL Brener)). Put plainly: Trypanosoma cruzi tyrosyl tRNA synthetase (TcYRS) SOP. The following applies: 30 µM. Type of assay: functional.
The target in assay [11] is Chromo domain-containing protein 1 (Saccharomyces cerevisiae (strain ATCC 204508 / S288c) (Baker's yeast)) (UniProt P32657). Put plainly: ScCHD-1 Enzyme Inhibition Assay. Further: in the data most compounds retested in dose-response had high values. Type of assay: functional. The following applies: 30 µM.
Sequence of Chromo domain-containing protein 1 (Saccharomyces cerevisiae (strain ATCC 204508 / S288c) (Baker's yeast)) (P32657 whole entry, the tested form may be a part): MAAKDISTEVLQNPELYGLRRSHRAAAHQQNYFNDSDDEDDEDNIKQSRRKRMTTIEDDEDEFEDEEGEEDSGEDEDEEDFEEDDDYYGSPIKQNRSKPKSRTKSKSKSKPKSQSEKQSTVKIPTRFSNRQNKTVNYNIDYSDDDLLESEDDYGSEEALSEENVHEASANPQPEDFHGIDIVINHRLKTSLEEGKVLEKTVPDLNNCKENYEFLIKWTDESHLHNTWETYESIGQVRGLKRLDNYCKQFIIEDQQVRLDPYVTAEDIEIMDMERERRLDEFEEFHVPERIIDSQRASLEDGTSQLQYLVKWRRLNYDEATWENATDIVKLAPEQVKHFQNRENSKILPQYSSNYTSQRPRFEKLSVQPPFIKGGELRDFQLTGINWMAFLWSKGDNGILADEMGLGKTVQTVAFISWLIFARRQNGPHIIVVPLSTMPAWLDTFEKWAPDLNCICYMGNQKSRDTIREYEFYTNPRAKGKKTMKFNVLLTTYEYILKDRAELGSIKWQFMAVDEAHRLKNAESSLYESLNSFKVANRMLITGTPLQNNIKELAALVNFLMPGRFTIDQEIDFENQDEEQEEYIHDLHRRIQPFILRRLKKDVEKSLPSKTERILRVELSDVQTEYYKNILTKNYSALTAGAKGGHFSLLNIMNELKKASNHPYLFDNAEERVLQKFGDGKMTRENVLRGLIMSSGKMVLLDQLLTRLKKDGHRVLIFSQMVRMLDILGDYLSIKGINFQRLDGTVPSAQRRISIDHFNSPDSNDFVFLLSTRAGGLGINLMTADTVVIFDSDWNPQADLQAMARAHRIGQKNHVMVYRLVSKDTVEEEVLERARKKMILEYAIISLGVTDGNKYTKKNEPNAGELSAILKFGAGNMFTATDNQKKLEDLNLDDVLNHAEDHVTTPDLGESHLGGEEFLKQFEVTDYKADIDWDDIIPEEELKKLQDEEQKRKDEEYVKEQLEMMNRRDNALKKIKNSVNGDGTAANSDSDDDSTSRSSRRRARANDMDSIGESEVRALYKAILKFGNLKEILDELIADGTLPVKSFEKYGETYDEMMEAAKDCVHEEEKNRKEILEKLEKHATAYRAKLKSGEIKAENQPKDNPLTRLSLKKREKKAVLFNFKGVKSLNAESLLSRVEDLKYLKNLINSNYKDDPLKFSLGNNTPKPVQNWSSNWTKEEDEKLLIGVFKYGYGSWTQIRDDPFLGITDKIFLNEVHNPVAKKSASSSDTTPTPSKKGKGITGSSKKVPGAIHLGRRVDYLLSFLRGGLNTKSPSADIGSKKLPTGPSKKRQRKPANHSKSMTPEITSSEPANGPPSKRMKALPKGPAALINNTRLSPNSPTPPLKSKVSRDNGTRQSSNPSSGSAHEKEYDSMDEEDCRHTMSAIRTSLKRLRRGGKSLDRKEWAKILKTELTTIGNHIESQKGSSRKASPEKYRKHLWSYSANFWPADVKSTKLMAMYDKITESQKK

Sequence of Protein translocase subunit SecA (Escherichia coli (strain K12)) (P10408 whole entry): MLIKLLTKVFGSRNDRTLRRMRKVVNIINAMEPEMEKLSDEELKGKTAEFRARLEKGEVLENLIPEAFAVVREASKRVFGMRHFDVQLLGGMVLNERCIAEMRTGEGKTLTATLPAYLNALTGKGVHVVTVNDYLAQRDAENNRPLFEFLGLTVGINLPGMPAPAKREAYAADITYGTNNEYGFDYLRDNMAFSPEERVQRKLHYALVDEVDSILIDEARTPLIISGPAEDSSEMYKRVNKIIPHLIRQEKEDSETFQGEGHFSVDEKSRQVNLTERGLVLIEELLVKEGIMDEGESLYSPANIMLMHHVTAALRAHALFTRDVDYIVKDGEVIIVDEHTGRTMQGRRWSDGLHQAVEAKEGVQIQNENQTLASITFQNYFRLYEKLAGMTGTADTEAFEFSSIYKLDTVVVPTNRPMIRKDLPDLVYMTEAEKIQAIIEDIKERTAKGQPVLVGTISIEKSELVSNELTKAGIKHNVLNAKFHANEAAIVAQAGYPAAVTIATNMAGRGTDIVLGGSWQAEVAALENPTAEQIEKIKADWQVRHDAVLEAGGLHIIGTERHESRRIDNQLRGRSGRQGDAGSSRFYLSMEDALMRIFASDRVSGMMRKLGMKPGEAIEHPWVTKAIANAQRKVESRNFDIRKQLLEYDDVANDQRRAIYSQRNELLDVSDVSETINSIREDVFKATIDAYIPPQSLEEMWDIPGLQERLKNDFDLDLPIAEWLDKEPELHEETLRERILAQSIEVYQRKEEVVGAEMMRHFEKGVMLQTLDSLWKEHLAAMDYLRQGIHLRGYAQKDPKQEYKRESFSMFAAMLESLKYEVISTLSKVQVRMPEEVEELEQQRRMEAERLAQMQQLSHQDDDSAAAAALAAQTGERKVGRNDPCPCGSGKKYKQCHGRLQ
Sequence of Sialic acid-binding Ig-like lectin 9 (Homo sapiens) (Q9Y336 whole entry): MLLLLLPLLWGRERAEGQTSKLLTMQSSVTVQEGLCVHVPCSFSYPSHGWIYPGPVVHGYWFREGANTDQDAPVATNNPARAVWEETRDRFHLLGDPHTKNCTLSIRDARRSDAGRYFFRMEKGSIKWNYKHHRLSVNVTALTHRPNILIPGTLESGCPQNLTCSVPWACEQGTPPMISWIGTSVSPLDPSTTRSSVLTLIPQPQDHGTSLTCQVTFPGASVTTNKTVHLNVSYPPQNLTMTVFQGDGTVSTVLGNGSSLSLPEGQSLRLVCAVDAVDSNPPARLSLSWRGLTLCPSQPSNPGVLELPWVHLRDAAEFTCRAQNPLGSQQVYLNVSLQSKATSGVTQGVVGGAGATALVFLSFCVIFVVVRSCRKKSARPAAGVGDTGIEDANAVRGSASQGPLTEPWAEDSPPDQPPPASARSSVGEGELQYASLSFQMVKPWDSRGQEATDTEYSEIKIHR

Take `Cn1cccc1C1CCCN1C(=O)NCCCn1cccn1` (stereo unspecified): the Percent Effect is -1.96% in assay [1]; 2.67% in assay [2]; -3.95% in [3]; -0.718% in assay [4]; -0.0974% in assay [5]; -2.08% in assay [6]. For the same molecule, the Percent Effect in assay [7] was 6.28%; in [8], 8.34%; in assay [9], 4.92%; in assay [10], 8.64%; in assay [11], -1.47%.
Regarding `Cc1nn(C)c(C)c1C1CCCN1Cc1cccc(C(=O)N(C)C)c1` (stereo unspecified), the Percent Effect was -2.08% in assay [1]; 7.59% in assay [2]; -8.35% in assay [3]; 3.65% in assay [4]; 4.06% in [5]; 0.76% in assay [6]. Also, the Percent Effect was 2.54% in [7]; -16.6% in assay [8]; 4.43% in [9]; 8.86% in assay [10]; 0.0198% in assay [11].
In the case of `Cc1cc(C)cc(-c2cccc(CC3(C(=O)O)CCOCC3)c2)c1`, the Percent Effect in [1] is -0.147%; in assay [2] it was 4.05%; in assay [3] it was 37.7%; in [4], 5.76%; in assay [5], -8.1%; in assay [6], -9.05%. For the same molecule, the Percent Effect in assay [7] was 15.1%; in assay [8], 31.5%; in assay [9], -26.9%; in [10], -45.5%; in [11], -6.99%.
As to `O=C(CN(C1=NCCCC1)c1ccccc1)c1ccccc1`, the Percent Effect in [1] was -3.17%; in assay [2], -2.63%; in [3], 3.38%; in assay [4] it was -3.96%; in [5] it was -3.21%; in assay [6], -7.1%. For the same molecule, the Percent Effect in [7] is 7.96%; in assay [8], -2.85%; in [9], -3.19%; in assay [10], -10.4%; in [11], -5.81%.
Turning to `CC1(C)CN(C(=O)NCCc2ccn(-c3ccccc3)n2)CCO1`, the Percent Effect in [1] was -4.22%; in [2] it was -2.6%; in assay [3] it was 8.97%; in [4], 11.9%; in assay [5], 1.47%; in assay [6], 4%. The Percent Effect was 2.02% in assay [7]; 8.51% in [8]; 2.86% in [9]; 7.06% in [10]; -12.9% in [11].
As for `COCCN1CCN(C(=O)C2CC=CC2)Cc2cccnc21`, the Percent Effect in assay [1] is -4.04%; in [2], 8%; in assay [3], 10.1%; in assay [4] it was 4.75%; in [5] it was 7.14%; in assay [6], -55.4%. The Percent Effect in assay [7] was 10.4%; in [8], -18.4%; in assay [9], 3.12%; in assay [10], 17.5%; in assay [11], -7.24%.
Consider `CC(=O)N1CCCN(C(=O)CCc2c(C)noc2C)CC1`, for which the Percent Effect in [1] is -5.5%; in [2] it was 18.4%; in assay [3] it was -6.52%; in assay [4] it was -3.87%; in assay [5], 3.95%; in assay [6], 0.766%. Further, the Percent Effect in assay [7] was 9.52%; in [8] it was 9.31%; in assay [9], 8.33%; in assay [10], 19.5%; in [11], -11.2%.
For the molecule `Cc1cccc(NC(=O)NCCCn2nc3ccccn3c2=O)c1C`, the Percent Effect in assay [1] was -5.55%; in assay [2], 2.7%; in assay [3], -32%; in [4], -5.5%; in [5], 0.0943%; in assay [6], 0%. The Percent Effect in assay [7] is -1.26%; in assay [8], 6.71%; in [9], 8.37%; in assay [10] it was 6.17%; in assay [11], -9.2%.
Take `CNS(=O)(=O)c1ccc(C(=O)N2CCCC(n3cccn3)C2)cc1` (stereo unspecified): the Percent Effect in assay [1] was -7.19%; in assay [2], 13.2%; in assay [3], -7.33%; in [4], 8.86%; in [5], 4.89%; in assay [6], -4.21%. The Percent Effect was 2.17% in assay [7]; 1.3% in assay [8]; 3.43% in assay [9]; 17.1% in assay [10]; -14.7% in [11].
On to `Cc1nc(CN(C)C(=O)Nc2cnn(CC3CCCO3)c2)cs1` (stereo unspecified), for which the Percent Effect was -3.47% in [1]; -5.41% in assay [2]; -27.6% in assay [3]; 1.65% in assay [4]; -0.965% in assay [5]; 0.952% in [6]. The Percent Effect is 5.86% in assay [7]; 15% in assay [8]; -6.88% in assay [9]; -9.76% in [10]; 0.495% in assay [11].
For `CCn1cc(CNC2CC(=O)N(CCc3cccc(Cl)c3)C2)cn1` (stereo unspecified), the Percent Effect in assay [1] was -5.27%; in [2] it was 8.22%; in [3], 1.5%; in assay [4] it was 35.6%; in assay [5] it was 0.397%; in assay [6] it was -3.99%. For the same molecule, the Percent Effect in assay [7] was 8.65%; in [8], 2.71%; in assay [9], 2.08%; in assay [10], 8.64%; in assay [11] it was -4.3%.
